Test results from PubChem BioAssay AID624093 (National Center for Advancing Translational Sciences (NCATS), 2012).
Records with an inconclusive call do not appear. Activity calls are given as the source filed them. Calls follow the shape of the dose curve; as a rule, active = well fitted inhibition curve with a large enough effect; inconclusive = small, poorly fitted or top-dose-only effect; inactive = flat fitted curve, though single readings scatter.

molecular target: Dual specificity tyrosine-phosphorylation-regulated kinase 1A (Homo sapiens) (UniProt Q13627); test: Confirmation Assay for Inhibitors of Dyrk1a (Kinase-Glo Assay): KU probe; conditions: Kinase-Glo ATP luminescence; series mostly up to 76.9 µM
Description: NIH Molecular Libraries Probe Production Centers Network [MLPCN] NIH Chemical Genomics Center [NCGC] MLSCN Grant: 1R03MH084827-01 PI Name: Tom Misteli NCGC Assay Overview: The CMGC group of protein kinases which includes CDK-like kinases (Clk) and Dyks are essential kinases found in all eukaryotes. Clks have been implicated to play a role in the regulation of alternative splicing; while Dyrks, in particular over expression of Dyrk1A, has been linked to diseases as Down syndrome (DS; OMIM 190685) and Alzheimer disease (AD; OMIM 104300). Among the members of the CMGC group, the Clks and the Dyrks are very closely related therefore to determine validity and selectivity of an active compound observed in the CLK4 qHTS screen (AID:1770), a bioluminescent counter-screen against Dyrk1A was developed. In addition, potent and selective compounds against Dyrk1A were identified to further assess the role of this enzyme in DS and AD. Dyrk1A (Invitrogen, cat # PV3785) was assayed using ATP and DYRKtide (AnaSpec, cat# 62698) as substrates. Promega Kinase-Glo (cat# V6712) technology was used to detect the residual ATP following kinetic reaction. The Kinase-Glo Plus contains Ultra-Glo [5] luciferase and D-luciferin which generates a bioluminescence signal from the remaining ATP. No enzyme and harmine (Sigma, cat # 286044-1G), a compound shown to inhibit Dyrks were used as a positive control; while DMSO treatment was used as a negative control.
NCGC Assay Protocol Summary: Two uL/well of substrate solution (8uM Dyrktide, 2uM ATP, 25mM Tris-HCl pH 7.5, 10mM MgCl2 , 0.5mM EGTA, 5mM cystein, 0.01% Triton X-100 final concentration) was dispensed into 1536-well assay plates (Greiner, solid white, medium-binding plates) with Aurora Discovery BioRAPTR Flying Reagent Dispenser (FRD, Beckton-Dickenson). Compound solution (23 nL) was transferred to the assay plate using Kalypsys pin tool equipped with a 1536-pin tool. One uL/well enzyme solution (5nM Dyrk1A, 25mM Tris-HCl pH7.5, 10mM MgCl2, 0.5mM EGTA, 5mM cystein, 0.01% Triton X-100 final concentration) was then added using FRD yielding a total kinase reaction volume of 3uL/well. After 2 hours of room temperature incubation, 3uL Kinase-Glo detection reagent was added for a final assay volume of 6uL/well. The plates were spun for 30 seconds (1000 rpm) and incubated at ambient temperature for 2 minutes followed by a luminescence read using Perkin Elmer ViewLux plate reader at 3 seconds exposure time and 2x binning.

Structure (SMILES)	Potency
CCCNc1ncnc2ccc(-c3ccc4c(c3)OCO4)cc12	116 nM (active)
c1nc(NCC2CCCC2)c2cc(-c3ccc4c(c3)OCO4)ccc2n1	65.4 nM (active)
COc1ccc(-c2ccnc(NCc3ccc(Cl)c(Cl)c3)n2)cc1	733 nM (active)
c1cncc(CNc2nccc(-c3ccc4[nH]ncc4c3)n2)c1	146 nM (active)
Clc1ccc(CNc2ccnc(-c3ccc4[nH]ncc4c3)n2)cc1Cl	4630 nM (active)
c1cncc(CNc2ccnc(-c3ccc4ccccc4c3)n2)c1	14600 nM (active)
COc1ccc(-c2ncccn2)cc1	inactive
Clc1cc(Cl)cc(CNc2ncncc2-c2ccc3c(c2)OCO3)c1	2600 nM (active)
c1cc(-c2ccc3c(c2)OCO3)nc(Nc2ccc3c(c2)OCO3)n1	130 nM (active)
Cc1c(-c2ccnc(NCc3cccnc3)n2)sc(=O)n1C	146 nM (active)
Clc1cc(Cl)cc(CNc2ccnc(-c3ccc4c(c3)OCO4)n2)c1	inactive
Clc1ccc(CNc2ccnc(-c3ccc4c(c3)OCO4)n2)cc1Cl	inactive
c1nc(NCC2CC2)c2cc(-c3ccc4c(c3)OCO4)ccc2n1	41.2 nM (active)
c1nc(NCC2CCCOC2)c2cc(-c3ccc4c(c3)OCO4)ccc2n1 (stereo not given)	116 nM (active)
CCN(C)c1ncnc2ccc(-c3ccc4c(c3)OCO4)cc12	260 nM (active)
Clc1ccc(Nc2nccc(-c3ccc4c(c3)OCO4)n2)cc1	519 nM (active)
COc1ccc(-c2nccc(NCc3ccc(Cl)cc3)n2)cc1	inactive
COc1ccc(-c2nccc(NCc3ccccc3)n2)cc1	inactive
c1cc(-c2ccoc2)nc(-c2ccoc2)n1	20700 nM (active)
CN(C)c1ccc(-c2nccc(NCc3ccccc3)n2)cc1	inactive

Structure (SMILES)	Potency
c1cncc(CNc2cc(-c3ccc4c(c3)OCO4)ncn2)c1	16400 nM (active)
Cc1noc(C)c1-c1nccc(NCc2ccc(Cl)cc2)n1	inactive
c1nc(NCCC2CCCO2)c2cc(-c3ccc4c(c3)OCO4)ccc2n1 (stereo not given)	164 nM (active)
N#Cc1cccc(-c2ncccn2)c1	inactive
Cc1csc(CN(C)c2ncnc3ccc(-c4ccc5c(c4)OCO5)cc23)n1	23.2 nM (active)
CN(C)c1ccc(-c2ncccn2)cc1	inactive
Cc1noc(C)c1-c1nccc(NCc2ccc(Cl)c(Cl)c2)n1	inactive
COc1cccc(-c2ccnc(NCc3ccc(Cl)c(Cl)c3)n2)c1	5820 nM (active)
Brc1cc(Br)cc(CNc2nccc(-c3ccc4c(c3)OCO4)n2)c1	73.3 nM (active)
c1cc(-c2ccoc2)nc(-c2ccc3c(c2)OCO3)n1	29200 nM (active)
Clc1ccc(CNc2ncncc2-c2ccc3c(c2)OCO3)cc1Cl	4120 nM (active)
COc1ccc(CNc2ccnc(-c3c(C)noc3C)n2)cc1	inactive
Cc1ccc(CNc2ccnc(-c3ccc(N(C)C)cc3)n2)cc1	inactive
CC(C)(C)CNc1ncnc2ccc(-c3ccc4c(c3)OCO4)cc12	11.6 nM (active)
c1cncc(CNc2nccc(-c3ccc4c(c3)OCO4)n2)c1	36.8 nM (active)
O=C(Nc1ccnc(-c2ccc3c(c2)OCO3)n1)c1ccncn1	inactive
COc1cccc(-c2ccnc(NCc3ccc(Cl)cc3)n2)c1	7330 nM (active)
Clc1ccc(CNc2nccc(-c3ccc4[nH]ncc4c3)n2)cc1Cl	328 nM (active)
Cc1c(-c2ccnc(Nc3cc(Br)cc(C(F)(F)F)c3)n2)sc(=O)n1C	130 nM (active)
c1coc(-c2ccnc(-c3ccc4c(c3)OCO4)n2)c1	20700 nM (active)
